Assay results taken from ChEMBL document CHEMBL3988442, “University of Dundee, Small-Polar-MMV Screening Library” (2021).
“And” between values parts separate entries of the source, which are not always exact repeats. Identical values can stand only once. The campaign covered roughly 34,000 compounds. About 290 (0.85%) showed an effect of 50% or more. The sample holds strong results, similar compounds and a random draw of the others, so the mix is not that of the screen.

System: Plasmodium falciparum
Assay: Plasmodium falciparum sporozoite viability assay
Format: functional, organism-based
Design: scale not given: in the data most compounds retested in dose-response had high values

| SMILES | Percent Effect [%] | Percent Effect (10 mM as filed; unlikely as a test dose) |
| --- | --- | --- |
| COc1ccc(-c2cc(C3CCCNC3)ccn2)cc1.Cl (stereo unspecified) | 3.809 |  |
| CN(C)c1ccc(C(=O)N2CCN(CC(O)C(C)(C)C)CC2)nn1 (stereo unspecified) | -6.949 |  |
| Cc1cc(NC(=O)CNC2CCc3nc(C(C)C)nn3C2)no1 (stereo unspecified) | 3.617 |  |
| CN(C)c1cc(C(=O)N2CCN(c3cc(C#N)ccn3)CC2)ccn1 | 0.09769 |  |
| O=C(Nc1cc(C2CCOCC2)[nH]n1)c1cscn1 | 17.19 |  |
| Cn1cnnc1C1CCN(C(=O)CCCOc2ccccc2F)CC1 |  | 83.01% and 69.05% and 60.83% |
| O=C(O)C(F)(F)F.O=C(c1ccncc1F)N1CC2CC1(C(=O)N1CCCC1)C2 | -2.014 |  |
| Cc1nn(CC(C)C)c(N(C)C)c1CNCc1ccccc1CO | 9.702 |  |
| CN1CCCC1c1ccnc(-c2ccccc2)n1 (stereo unspecified) | 8.44 |  |
| COc1ccc(-c2ccnc(C3CCNCC3)c2)cc1.Cl | 12.14 |  |
| CN(C)c1ncc(-c2cncnc2)c(C2CNCCO2)n1.Cl (stereo unspecified) | -2.536 |  |
| OCC1CCCN1c1cc(NCc2ccsc2)ncn1 (stereo unspecified) | 11.95 |  |
| Cc1cn2c(n1)C(CNCc1cccc3c1OCO3)CCC2 (stereo unspecified) | 10.56 |  |
| CC(C)Nc1ncnc2c1CCN(C(=O)c1ccc[nH]1)CC2 | -7.967 |  |
| COc1ccc(CN2Cc3[nH]nc(C(=O)N(C)C)c3C2)cc1 | 11.47 |  |
| FC1(F)CCN(Cc2ccncc2)CC12CCN(c1cnccn1)C2.O=C(O)C(F)(F)F.O=C(O)C(F)(F)F.O=C(O)C(F)(F)F (stereo unspecified) | 22.83 |  |
| CN(CC(=O)NCC1CCCO1)Cc1nc2c(s1)CCCC2 (stereo unspecified) |  | 56.93% and 58.41% |
| CC(=O)N1CCC(CCc2ccnc(NC(=O)c3ccccn3)c2)CC1 |  | 74.38% and 72.77% and 65.08% |
| Cc1cccc(NC(=O)c2nn(C3CCS(=O)(=O)C3)c3c2CCCC3)n1 (stereo unspecified) |  | 27.72% and 25.15% |
| O=S(=O)(c1ccccc1)N1CC[C@]2(C[C@@H](OCC3CC3)CO2)C1 | -7.967 |  |
| O=C(NCc1ccccn1)c1cnc(C2CCCN2)cn1 (stereo unspecified) | -5.932 |  |

| SMILES | Percent Effect [%] | Percent Effect (10 mM as filed; unlikely as a test dose) |
| --- | --- | --- |
| CCc1cc(C(=O)N2CCc3nc4c(C)csc4c(=O)n3CC2)on1 | -3.013 |  |
| CCOC(=O)C1CCCN(c2ccc(-c3nc(C)no3)cn2)C1 (stereo unspecified) | -0.4292 |  |
| CC(NC(=O)CCCc1nc(C(C)(C)C)no1)c1ccccn1 (stereo unspecified) | 4.866 |  |
| COc1ccc(CC(=O)N2CCCC(n3cccn3)C2)cc1F (stereo unspecified) | 5.192 |  |
| CC(=O)N1CC(c2ccnc(Nc3ccc(C)cn3)n2)C1 |  | 15.77% and 8.208% and 11.03% |
| CN(C)CC(C)(O)CNC(=O)Nc1sc2ccccc2c1Cl (stereo unspecified) |  | 52.95% and 62.95% and 63.37% |
| CC(C)(C)c1cn2nc(N3CCCC3Cn3cncn3)sc2n1 (stereo unspecified) |  | -5.183% and 4.187% and 0.2303% |
| CCOc1ccccc1OC1CCN(Cc2ccn(C)c(=O)c2)CC1 | 8.133 |  |
| COc1cc(CNCC(C)O)cc(Cl)c1OCc1ccc(C)cc1.Cl (stereo unspecified) | -5.385 |  |
| Cc1cnn(CC2CCCN2CC(=O)Nc2nc(C)cs2)c1 (stereo unspecified) | 7.289 |  |
| Cc1cccc(CN2C[C@@H]3[C@@H](C(=O)NCC(C)C)CCS(=O)(=O)[C@@H]3C2)c1.O=C(O)C(F)(F)F | 5.351 |  |
| CNC(=O)[C@@H]1CCO[C@@H]2CCN(CCc3ccccc3)C[C@H]21.O=C(O)C(F)(F)F | 14.59 |  |
| CNC(=O)CC1CC2(CCN(S(C)(=O)=O)CC2)c2ccccc21 (stereo unspecified) | -20.92 |  |
| Cc1cccc(NC2CCN(C(=O)Nc3ccncc3)CC2)n1 |  | -1.906% and 4.517% and 18.88% |
| CC(=O)N1CCC1c1nc(-c2ccc(C)s2)no1 (stereo unspecified) | -4.556 |  |
| CCOc1ccc(N2CCCN=C2NC(=O)c2cccc(Cl)c2)cc1 | -13.96 |  |
| CC(C)CC(=O)N1CCC(Nc2nc(O)cc(-c3ccsc3)n2)CC1 | 14.33 |  |
| c1cc2c(cc1CN(Cc1nc(C3CC3)no1)C1CCCC1)OCO2 |  | 12.71% and 9.481% and -1.226% |
| COc1ccc(CNCc2c(C)nn(C)c2N2CCOCC2)cc1 |  | -16.18% and -2.312% and -16.24% |
| O=C(c1ccc(C2CCCO2)s1)N1CCN(c2ccccc2F)CC1 (stereo unspecified) |  | 80.46% and 89.28% and 82.47% |
| CC(CCc1ccccc1)N1CCC(C(=O)Nc2cnccn2)CC1 (stereo unspecified) | -2.997 |  |

| SMILES | Percent Effect [%] | Percent Effect (10 mM as filed; unlikely as a test dose) |
| --- | --- | --- |
| CC(C)COCC1CN(Cc2ccco2)Cc2ncn(C)c21 (stereo unspecified) | 12.26 |  |
| CC(C)c1ncc2c(n1)CN(Cc1nc(-c3cccs3)no1)CC2 |  | 13.28% and 7.226% and -0.3719% |
| Cc1noc(C)c1CC(=O)N[C@@H]1CC[C@@H](Oc2ccccc2)[C@@H]1O | 3.978 |  |
| CC(=O)Nc1nc(C(=O)N2CCC(Nc3cccnn3)CC2)cs1 | -14.59 |  |
| Cc1ccnc(NC(=O)c2[nH]nc(C(C)C)c2Br)c1 |  | 109% and 104.4% and 105.9% |
| CCn1cnnc1C1CCN(C(=O)CCCOc2ccccc2)CC1 |  | 42.92% and 40.5% and 58.13% |
| CN(C)C(=O)CS(=O)(=O)Cc1cc(Cl)c2c(c1)OCCO2 | 4.247 |  |
| CN1CCC(c2cccc(-c3cccc(C(=O)O)c3)n2)CC1 | 10.86 |  |
| Cc1cccc(Nc2nccnc2C2CCCN2CC(N)=O)n1 (stereo unspecified) | 7.262 |  |
| Cc1cc(C)n(C(=O)Cn2nc(C)c(I)c2C)n1 | -1.053 |  |
| CSc1nnc(CNC(=O)Nc2ccccc2F)n1C | -0.259 |  |
| CC(C)C(=O)N1CCN(Cc2csc(-c3ccccn3)n2)CC1 |  | 63.59% and 62.99% and 41.75% |
| Cc1ccoc1C(=O)NC1CCN(C(=O)Nc2ccccn2)CC1 | 4.048 |  |
| Cl.Cn1ncc2c1CCCC2NCc1cccc(C(F)(F)F)c1 (stereo unspecified) | -3.477 |  |
| CCCN1Cc2ccccc2CC1C(=O)NC (stereo unspecified) | -3.834 |  |
| CN(C)c1cc(N2CCN(c3ccccn3)CC2)ncn1 | -18.98 |  |
| CCC1CCCCN1C(=O)c1ccnc(N(C)C)c1 (stereo unspecified) | 0.6463 |  |
| Cn1ccnc1C(=O)N[C@@H]1CN(Cc2ccoc2)[C@@H]2CCCO[C@@H]21.O=C(O)C(F)(F)F | 4.904 |  |
| Cc1cn2c(n1)C(CNCC1=Cc3ccccc3OC1)CCC2 (stereo unspecified) |  | 102.3% and 118.3% and 103.2% |
